AC50 data for 126 molecules are collected here from PubChem BioAssay AID540356 (Broad Institute, 2011).

About 360 (14%) of roughly 2,500 compounds were called active.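 Rule for the calls: active = signal-lowering compounds whose fitted half-maximal concentration AC50 is no higher than ten times their top tested concentration; inconclusive = flat curve with 30 to 70% inhibition, or poor fit; inactive = flat within 30%, signal increase, or AC50 above limit.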 Not all results are given here.

The test in a line: non-specific inhibitors of H2O2 luminol chemiluminescence – biochemical, luminescence, no ALR or DTT, cherry-pick, artefact control for ALR inhibitor project, dose response (AID 540356). The following applies: HRP/H2O2 luminol luminescence counterscreen; series mostly up to 10 µM. Background: A counterscreen serves to expose hits that act by an unwanted route or on another target.
Consider `Cc1ccc(S(=O)(=O)Nc2ccc(N(C)C)cc2)cc1`, for which the AC50 (commonly the midpoint of the concentration-response curve, whichever way the signal moves) is “inactive”. Then `COc1ccccc1C(=O)NCCN1CCN(c2ccccc2)CC1`, with “inactive”; and `Cc1ccc(Sc2ccc(S(=O)(=O)Nc3ccc(C(=O)O)cc3)cc2)cc1C`, with “inactive”.

For `O=C(Nc1ccc(O)cc1)c1ccc(C(=O)c2ccccc2)o1`, the AC50 result was “inactive”. As for `Cn1c(CNS(=O)(=O)c2ccc(Br)cc2)n[nH]c1=S`, the AC50 result was “inactive”. In the case of `CCN(CC)c1ccc(NC(=O)c2ccc(Br)o2)c(C)c1`, the AC50 entry is “inactive”. Then `Oc1ccc(O)c(-c2cnns2)c1`, with 5.54 µM (active). Then `Cc1ccc(N2CCN(C(=O)CNS(=O)(=O)c3ccc(Br)s3)CC2C)cc1` (stereo unspecified), with “inactive”; and `N#Cc1ccc(CSc2nnc(NC(=O)c3ccc(=O)[nH]c3)s2)cc1`, with “inactive”; and `CCCn1c(CCC(=O)O)ccc1-c1cccs1`, with “inactive”. Then `COc1cccc(/C=N/n2c(-c3cc(C)[nH]n3)n[nH]c2=S)c1OC`, with “inactive”; and `Cc1cc(C(=O)NNc2ccc(F)cc2F)no1`, with “inactive”. Take `Cc1ccc(S(=O)(=O)N2CCN=C2SCc2cccnc2)cc1`: the AC50 entry is “inactive”. Next, `O=C(NNc1c2ccccc2nc2ccccc12)c1ccc(O)cc1O`: “inactive”; `O=C(Nc1ccc(N2CCCCC2)cc1)c1cccnc1`: “inactive”. On to `COc1ccc(N2CCN(CC(=O)Nc3ccc(C)c(C)c3)CC2)cc1`, for which the AC50 entry was “inactive”.

On to `Nc1nc(-c2ccc3ccccc3c2)cs1`, for which the AC50 entry was “inactive”.

In the case of `CCN(CC)c1ccc(/C=N/NC(=O)c2ccco2)c(O)c1`, the AC50 entry is “inactive”.

On to `Nc1ncc(Br)cc1S(=O)(=O)NCCC(=O)N1CCN(c2ccccc2)CC1`, for which the AC50 entry was “inactive”.

On to `CC(=O)Oc1cc2oc(=O)cc(C)c2cc1Cl`, for which the AC50 result is “inactive”.

Consider `O=C(O)CCc1ccc(-c2cccs2)n1NC(=O)c1cccs1`, for which the AC50 result was “inactive”. With `O=C1CSC(=S)N1c1ccc(O)cc1`, the AC50 entry is “inactive”. Next, `Nn1c(Nc2ccccc2)nc2sc3c(c2c1=O)CCCC3`: “inactive”. For the molecule `COc1ccc2nc(-c3ccc(N)cc3)[nH]c2c1`, the AC50 entry is “inactive”. Take `Cc1ccc(CS(=O)Cc2ccc(C(=O)N3CCN(c4ccccc4)CC3)o2)cc1` (stereo unspecified): the AC50 result was “inactive”. As for `O=C(Nc1ccc2snnc2c1)N1CCN(c2ccccc2)CC1`, the AC50 result is “inactive”.

Consider `Cc1cccc(Oc2ccc3c(c2)cc(C(=O)O)n3C)c1`, for which the AC50 result is “inactive”. Next, `O=C(NNc1cc(Br)c(O)c(Br)c1)c1ccccc1`: “inactive”. Then `N#CC1=C(N)n2c(s/c(=C\c3cccs3)c2=O)=C(C#N)C1c1cccs1` (stereo unspecified), with “inactive”; and `O=C(NCC(c1cccnc1)N1CCN(c2ccc(F)cc2)CC1)c1ccco1` (stereo unspecified), with “inactive”. Then `Cc1cccc(C(=O)Nc2ccc(O)cc2)c1`, with “inactive”; and `Oc1cc(O)cc(/C=C/c2ccc(O)c(O)c2)c1`, with 5.21 µM (active); and `COc1cc(/C(C)=N/NC(=O)Cc2c(C)[nH][nH]c2=O)ccc1O`, with 5.67 µM (active).

Take `O=c1[nH]c(/C=C\c2cccc(Cl)c2)nc(O)c1[N+](=O)[O-]`: the AC50 result was “inactive”. Next, `COc1cccc(-c2noc(Cn3nc(C)c([N+](=O)[O-])c3C)n2)c1`: “inactive”. For the molecule `COc1ccc(Nc2cccc(Cl)c2)c(C(=O)O)c1`, the AC50 entry is “inactive”.

Regarding `COc1cc(/C=C/c2ccc(O)cc2)cc(OC)c1`, the AC50 result is “inactive”. Next, `CSCc1ccc(C(=O)NC(C)c2ccc(-n3ccnc3)cc2)cc1` (stereo unspecified): “inactive”; `COC(=O)c1sccc1NC(=O)c1cc(C)on1`: “inactive”; `CCCCCC(=O)N/N=C/c1cc(Br)c(O)c(OC)c1`: “inactive”.

On to `COc1ccc(C)cc1NC(=O)c1cc2c(CO)cnc(C)c2oc1=N`, for which the AC50 entry was “inactive”.

In the case of `Oc1cc2c(cc1O)C(c1ccccc1)CNCC2` (stereo unspecified), the AC50 was 4.68 µM (active). Next, `COc1cc(/C=C2\SC(=Nc3ccccc3OC)NC2=O)ccc1O`: “inactive”; `COc1ccc(C(=O)N2CCCC(Nc3ccc(C)c(C)c3)C2)cc1` (stereo unspecified): “inactive”; `O=C(NCCN1CCCc2ccccc21)C1CCC(=O)N(CCc2ccccc2)C1` (stereo unspecified): “inactive”. Consider `COc1ccc(-c2n[nH]c(=S)n2Cc2ccco2)cc1`, for which the AC50 result was “inactive”. Then `C/C(Cl)=C\Cn1c(Nc2ccccc2)nc2c1c(=O)n(C)c(=O)n2C`, with “inactive”; and `COc1cc(/C=N/Nc2nc(=O)[nH]nc2C)ccc1O`, with “inactive”.

As for `CN(C)c1ccc(NC(=O)Nc2ccc3snnc3c2)cc1`, the AC50 entry was “inactive”. Then `c1csc(-c2nc3ccccn3c2NC2CCCCC2)c1`, with “inactive”. Next, `CN1CC(=O)N(CC(=O)Nc2ccc(SC(F)F)cc2)C1=O`: “inactive”; `O=C(O)c1ccc(CSc2nc3ccccc3o2)cc1`: “inactive”. Then `Clc1c(CSc2nc3ccccc3o2)nc2ccccn12`, with “inactive”; and `COc1cccc(NC(=O)CN2CCN(c3ccc(F)cc3)CC2)c1`, with “inactive”; and `COC(=O)Cc1ccc(O)c(N)c1`, with “inactive”.

On to `COc1cccc(/C=N/NC(=O)NC2CCCCC2)c1O`, for which the AC50 entry is “inactive”. In the case of `O=C(Nc1ccccc1N1CCCC1)c1cccnc1`, the AC50 result was “inactive”.

As to `O=C1NC(=O)/C(=C/c2cc3c(cc2Br)OCO3)S1`, the AC50 entry was “inactive”. Turning to `Cc1ccc(-c2n[nH]c(=S)n2/N=C/c2c(C)[nH]n(-c3ccccc3)c2=O)cc1`, the AC50 entry was “inactive”. Next, `COc1cc(C(=O)n2nc(C)cc2C)ccc1O`: “inactive”. For `CC(=O)Nc1ccc(N2C(=O)CSC2c2ccccc2)cc1` (stereo unspecified), the AC50 result is “inactive”. Next, `Nc1cccc(C(=O)Nc2ccc3nc(-c4cccnc4)[nH]c3c2)c1`: “inactive”; `CN(C)c1ccc(C(=O)Nc2nc3c(s2)CCCC3)cc1`: “inactive”; `CCN(CCCNS(=O)(=O)c1ccc2c(c1)CCN2C(C)=O)c1cccc(C)c1`: “inactive”. Then `CC(NC(=O)C(=O)N1CCCCC1)C(c1cccs1)N1CCN(c2ccc(F)cc2)CC1` (stereo unspecified), with “inactive”; and `CN(C)c1ccc(NC(=O)CN2CCN(S(=O)(=O)c3cc(Cl)ccc3Cl)CC2)cc1`, with “inactive”.

Turning to `Cc1ccc(C2C(C#N)=C(N)Oc3cc(N)ccc32)cc1` (stereo unspecified), the AC50 result is “inactive”. Turning to `O=C(NCCCN1CCCC1)c1ccc2c(Cl)c3c(nc2c1)CCCC3`, the AC50 result was “inactive”. Next, `O=C(CNc1ccc2ccccc2c1)NNC1=NCCC1`: “inactive”; `Cc1ccc(-c2nc(Nc3cccc(C)c3)sc2CC(=O)O)cc1`: “inactive”.

As to `O=C1CCC(=O)N1CNc1ccc(Oc2ccccc2)cc1`, the AC50 entry was “inactive”.

Regarding `Cc1ccc(NNC(=O)c2ccno2)cc1C`, the AC50 was 0.635 µM (active). Then `CCn1c(/C=C/c2ccc(O)cc2)nc2ccccc2c1=O`, with “inactive”; and `O=C(C1CCCC1)N1CCCC(Nc2ccccc2)C1` (stereo unspecified), with “inactive”; and `Cc1cccc2nc(-c3cccnc3)c(Nc3ccccc3)n12`, with “inactive”. Then `CN(CC(=O)N1CCN(c2ccccc2)CC1)S(=O)(=O)c1cnc[nH]1`, with “inactive”; and `COc1ccc(OC)c(C2C(C#N)=C(N)Oc3cc(N)ccc32)c1` (stereo unspecified), with “inactive”.

Regarding `Cc1ccc2nc(-c3cccc(N)c3)[nH]c2c1`, the AC50 entry is “inactive”. Turning to `O=c1[nH]c(/C=C\c2cccc(F)c2)nc(O)c1[N+](=O)[O-]`, the AC50 result was “inactive”. Then `O=C(C1CCCN(S(=O)(=O)c2cnc[nH]2)C1)N1CCN(c2ccc(Cl)cc2)CC1` (stereo unspecified), with “inactive”; and `COc1ccc(N2C(=O)CSC2c2ccc([N+](=O)[O-])cc2)cc1` (stereo unspecified), with “inactive”; and `Nc1ccc2nc(COc3ccccc3)[nH]c2c1`, with “inactive”. Next, `COc1cc(/C=N/NC(=O)c2cccc(NC(=O)c3ccccc3)c2)ccc1O`: “inactive”; `CC(C)(C)c1cc(-c2n[nH]c(=S)n2-c2ccccc2F)n[nH]1`: “inactive”. Next, `CCN(CC)Cc1c(-c2ccccc2)[nH]c2ccc(C)cc2c1=O`: “inactive”; `Nc1ccc2sc(N)nc2c1`: “inactive”.

For `COc1cc(/C=N/N=C2/NC(=O)C(c3ccccc3)S2)ccc1O` (stereo unspecified), the AC50 entry is “inactive”. `O=C(Cc1ccccc1)NNc1c2ccccc2nc2ccccc12`: the AC50 entry was “inactive”. Then `COc1ccc(S(=O)(=O)N/N=C(/C)c2ccncc2)c(OC)c1`, with “inactive”. Then `COc1ccc(NC2CCCN(C(=O)c3cn(C)c4ccccc34)C2)cc1` (stereo unspecified), with “inactive”. Next, `CCN(CC)c1ccc(NC(=O)c2nc3nc(C)cc(C(F)F)n3n2)cc1`: 10.3 µM (active). Take `Nc1ccc2nc(-c3ccccc3)[nH]c2c1`: the AC50 is 9.02 µM (active). Then `O=C(Cc1ccc(Cl)cc1)N1CCN(c2ccccc2)CC1`, with “inactive”; and `COc1cc(/C=N/NC(=O)C2C3CCCCC32C)cc(Br)c1O` (stereo unspecified), with “inactive”. Then `CNC(=O)c1cc(Nc2nnc(-c3ccc(O)cc3)c3ccccc23)ccc1OC`, with “inactive”. Then `COc1ccc2[nH]c(=S)[nH]c2c1`, with “inactive”; and `CN(C)c1ccc(NC(=O)CN2CCc3ccccc3C2)cc1`, with “inactive”; and `CC(=O)c1ccc(S(=O)(=O)Nc2cccc(S(=O)(=O)NC3=NCCC3)c2)cc1`, with “inactive”. For the molecule `O=Cc1ccc(O)c(O)c1`, the AC50 result is “inactive”. In the case of `CC(=O)Nc1ccc(-c2csc(NNC(=O)c3ccccc3)n2)cc1`, the AC50 result was “inactive”. Next, `Fc1ccc(CN2C3=NCCN3c3ccccc32)cc1`: “inactive”; `COc1ccc(OC)c(CNc2ccc3c(c2)nc(C)n3C)c1`: “inactive”; `CCCCC(NC(=O)Cc1c(C)c2cc3c(C)c(C)oc3c(C)c2oc1=O)C(=O)O` (stereo unspecified): “inactive”. As for `O=C(CCc1ccccc1)N1CCN(c2ccc(F)cc2)CC1`, the AC50 result is “inactive”.

For the molecule `Oc1ccccc1N1CCN(c2nnnn2-c2ccccc2)CC1`, the AC50 entry is “inactive”. Regarding `CN(C)c1ccc(CN(C(=O)c2ccccc2Br)C2CCS(=O)(=O)C2)cc1` (stereo unspecified), the AC50 result was “inactive”. Then `CC(=O)NC(c1cc(Cl)c2ccccc2c1O)C(C)C` (stereo unspecified), with “inactive”.

As to `O=C(NCC(c1ccco1)N1CCc2ccccc21)c1ccccc1F` (stereo unspecified), the AC50 entry is “inactive”. Then `Cc1occc1C(=O)N1CCCC(Nc2ccc(C(C)C)cc2)C1` (stereo unspecified), with “inactive”; and `CC(=O)N1CC[n+]2c(-c3ccc(Cl)cc3)csc21`, with “inactive”.

In the case of `CSCC[C@H](NC(=O)N1CCn2c1nc1ccccc12)C(=O)NC1CCCCC1`, the AC50 result is “inactive”. Then `O=S(c1ccc2ccccc2c1)c1cnns1` (stereo unspecified), with “inactive”; and `Cc1ccc(N/N=C2/CCCNC2=O)cc1`, with “inactive”; and `O=C(CC1CCCC1)N1CCCC(Nc2ccc(F)cc2)C1` (stereo unspecified), with “inactive”. Then `COc1ccc(Cc2nc3ccccc3n2CC(=O)N/N=C/c2ccc(O)cc2)cc1OC`, with “inactive”; and `O=c1cc(-c2ccccc2)[nH]c2[nH]n(-c3ccccc3)c(=O)c12`, with “inactive”. Next, `Nc1ccc(CCc2ccc(N)cc2)cc1`: “inactive”; `COc1cc2c(ccc3cc(OC)c(OC)c(O)c32)cc1O`: “inactive”; `O=C1CC(=O)N(c2ccccc2)N1c1ccccc1`: “inactive”.

As to `Nc1ccc2oc(-c3cccs3)nc2c1`, the AC50 entry is “inactive”.

Turning to `CC(C)=NNc1nc(-c2ccccc2)cs1`, the AC50 result is “inactive”. Turning to `Cc1ccc(CN2CCN(/N=C/c3ccc(O)c(O)c3)CC2)cc1`, the AC50 entry was “inactive”.

As for `COc1cc(/C=N/NC(=O)c2cccc([N+](=O)[O-])c2)cc(OC)c1O`, the AC50 result was “inactive”. Turning to `Cc1cc(N)n2ncc(-c3ccccc3)c2n1`, the AC50 entry is “inactive”. Then `CCS(=O)(=O)N1Cc2ccccc2CC1C(=O)N1CCN(c2ccccc2)CC1` (stereo unspecified), with “inactive”; and `CC(C)C1C(C#N)=C(N)Oc2n[nH]c(-c3cccs3)c21` (stereo unspecified), with “inactive”.
